Measured values reported in PubChem BioAssay (NCATS).
Records with an inconclusive call do not appear. A number with no mark means an inactive call. Calls of active or inactive are those of the source. Calls follow the shape of the dose curve; as a rule, active = well fitted cell-killing curve with a large enough effect; inconclusive = small, poorly fitted or top-dose-only effect, or effect the other way; inactive = no such curve, though single readings can be large or run the other way.

Assay: Quantitative High-Throughput drug screen in 47 multiple myeloma cell lines against the NCATS MIPE library collection: KHM11_PLB cell viability assay (AID 1918962); also: nearly all actives have a fitted effect of over 35% in size
Conditions: KHM11 myeloma cell viability, CellTiter-Glo ATP luminescence, 48 h; series mostly up to 45.8 µM; viability, % of DMSO control: at the top concentration
Excerpt: PI: Beverly A. Mock Ph.D.
Laboratory of Cancer Biology and Genetics,
Center for Cancer Research, National Cancer Institute,
National Institute of Health, Bethesda, Maryland
Drug resistance and disease progression are common in multiple myeloma (MM) patients, underscoring the need for new therapeutic combinations. […] We hypothesized that effective combinations would reduce MYC expression and enhance p16 activity. […] These preclinical data identify potentially useful drug combinations for evaluation in drug-resistant MM and reveal potential mechanisms of combined drug sensitivity.
Described herein is the primary MIPE qHTS used to cherrypick compounds. Validated compounds were then further tested for potential synergistic activiy.
[1] Peat TJ, Gaikwad SM, Dubois W, Gyabaah-Kessie N, Zhang S, Gorjifard S, Phyo Z, Andres M, Hughitt VK, Simpson RM, Miller MA, Girvin AT, Taylor A, Williams D, D'Antonio N, Zhang Y, Rajagopalan A, Flietner E, Wilson K, Zhang X, Shinn P, Klumpp-Thomas C, McKnight C, Itkin Z, Chen L, Kazandijian D, Zhang J, Michalowski AM, Simmons JK, Keats J, Thomas CJ, Mock BA. Drug combinations identified by high-throughput screening promote cell cycle transition and upregulate Smad pathways in myeloma. Cancer Lett. 2023 Aug 1;568:216284. doi: 10.1016/j.canlet.2023.216284. Epub 2023 Jun 24. PMID: 37356470; PMCID: PMC10408729.
SEQUENCE No. (e.g., 1, 2, 3, etc.); […] (e.g., Cells, Incubation, Reagent, etc.); VALUE and DESCRIPTION.
1; Cells; 5 uL; white, solid bottom 1536-well Greiner assay plate.
2; Compounds; 23 nL; Kalypsis pin tool (Wako USA) equipped with a 1536-well pin head to transfer to the assay plates.
3; Incubation; 48 hours; 37C incubation.
4; Reagent;5uL; CellTiter Glo (Promega).
5; Detector; 425V; Luminescence; Viewlux PerkinElmer.
NOTES (numbers refer to Sequence numbers above)
1. The cell-based screening methods employed in this study were like those previously published. Briefly, the corresponding myeloma cell lines were screened in 1,536-well plates with 500 cells, 5-uL per well for inhibition of cell viability (assessed by measuring ATP levels with CellTiterGlo).
2. NCATS MIPE 4.0 library of approved and investigational drugs were added using the Kalypsis pin tool. Wells treated with DMSO only for 100% viability and media only wells for 0% viability were used as controls.
3. The assay plates were covered and incubated for 48 hours in a 37C, 5% CO2 incubator with controlled humidity.
4. After 48 hours, CellTilter-GloTM luminescent substrate mix (Promega) reagent was added to the assay plate and plates we incubated for 5 min at room temperature.
5. Signal was measured as median relative luminescence units on a ViewLux (PerkinElmer) multiplate reader.
[1] Heske CM, Davis MI, Baumgart JT, Wilson K, Gormally MV, Chen L, Zhang X, Ceribelli M, Duveau DY, Guha R, Ferrer M, Arnaldez FI, Ji J, Tran HL, Zhang Y, Mendoza A, Helman LJ, Thomas CJ. Matrix Screen Identifies Synergistic Combination of PARP Inhibitors and Nicotinamide Phosphoribosyltransferase (NAMPT) Inhibitors in Ewing Sarcoma. Clin Cancer Res. 2017 Dec 1;23(23):7301-7311. doi: 10.1158/1078-0432.CCR-17-1121. Epub 2017 Sep 12. PMID: 28899971; PMCID: PMC6636827.
Potency is read from the fitted curve at half-maximal effect.

**Q.** With C=CC[C@@H]1C=C(C)C[C@H](C)C[C@H](OC)[C@H]2O[C@@](O)(C(=O)C(=O)N3CCCC[C@H]3C(=O)O[C@H](C(C)=C[C@@H]3CC[C@H](O)[C@H](OC)C3)[C@@H](C)[C@@H](O)CC1=O)[C@@H](C)C[C@@H]2OC as the compound, how does the Potency read?
**A.** 2.64 µM (active)

**Q.** With O=C(C[C@@H]1CC=CCCC(=O)O[C@H](c2ccccc2)CNC1=O)NCc1ccc(Cl)cc1 as the compound, how does the Potency read?
**A.** 2.64 µM (active)

**Q.** Which Potency does the source give for CCCNC(=O)[C@H]1O[C@H]1C(=O)N[C@H](C(=O)N1CCC[C@@H]1C(=O)OC)C(C)CC (stereo not given in full) here?
**A.** 33.2 µM (active)

**Q.** With CCc1ccc(C(=O)Nc2cc(CN3CCN(C)CC3)cc(C(F)(F)F)c2)cc1C#Cc1cnc2ccnn2c1 as the compound, how does the Potency read?
**A.** 9.35 µM (active)

**Q.** With CCCNS(=O)(=O)Nc1ncnc(OCCOc2ncc(Br)cn2)c1-c1ccc(Br)cc1 as the compound, how does the “viability, % of DMSO control” value read?
**A.** 116%

**Q.** With COc1ccnc2[nH]cc(C(=O)C(=O)N3CCN(C(=O)c4ccccc4)C[C@@H]3C)c12 as the compound, how does the “viability, % of DMSO control” value read?
**A.** 138%

**Q.** For C[C@H](NC(=O)[C@@H](O)c1cc(F)cc(F)c1)C(=O)N[C@@H]1C(=O)N(C)c2ccccc2-c2ccccc21, which “viability, % of DMSO control” value is on record?
**A.** 99.7%

**Q.** For Nc1ncn([C@@H]2O[C@H](CO)[C@@H](O)[C@@H]2O)c(=O)n1, which Potency is on record?
**A.** 14.8 µM (active)

**Q.** For COc1cc(C=CC(=O)CC(=O)C=Cc2ccc(O)c(OC)c2)ccc1O, which Potency is on record?
**A.** 6.05 µM (active)

**Q.** Which “viability, % of DMSO control” value does the source give for C[C@H]1O[C@H](O[C@H]2[C@H](O)[C@@H](O)[C@@H](O[C@H]3[C@H](O)[C@@H](O)C(O)O[C@H]3CO)O[C@H]2CO)[C@H](O)[C@@H](O)[C@H]1N[C@H]1C=C(CO)[C@@H](O)[C@H](O)[C@@H]1O (stereo not given in full) here?
**A.** 145%

**Q.** For CC(C)(N)c1ccc(-c2nc3ccccc3nc2-c2ccccc2)cc1, which Potency is on record?
**A.** 8.33 µM (active)

**Q.** With COc1ccc(C[C@@H](C)[C@@H](C)Cc2ccc(OC)c(OC)c2)cc1OC as the compound, how does the Potency read?
**A.** 0.148 µM (active)

**Q.** Which “viability, % of DMSO control” value does the source give for c1cc(CN2CCCNCCNCCCNCC2)ccc1CN1CCCNCCNCCCNCC1 here?
**A.** 145%

**Q.** Which “viability, % of DMSO control” value does the source give for CCC[C@H]1C[C@H](C(=O)N[C@@H]([C@@H]2O[C@@H](SC)[C@@H](O)[C@@H](O)[C@@H]2O)[C@H](C)Cl)N(C)C1 here?
**A.** 95.5%

**Q.** Which “viability, % of DMSO control” value does the source give for CC[C@H](CC[C@@H](C)[C@H]1CC[C@H]2[C@@H]3CC=C4C[C@@H](O)CC[C@]4(C)[C@@H]3CC[C@]12C)C(C)C here?
**A.** 93.2%

**Q.** With O=C(Nc1cc2cc[nH]c2cn1)c1ccccc1 as the compound, how does the Potency read?
**A.** 7.43 µM (active)

**Q.** Which Potency does the source give for c1cncc(CN2CCC(n3ncc4c(N5CCOCC5)nc(-c5ccc6[nH]ccc6c5)nc43)CC2)c1 here?
**A.** 1.66 µM (active)

**Q.** With O=c1c(O)c(-c2ccc(O)c(O)c2)oc2cc(O)ccc12 as the compound, how does the Potency read?
**A.** 13.2 µM (active)

**Q.** Which Potency does the source give for CC(C)(O)Cn1c(NC(=O)c2ccc(-c3cn[nH]c3)s2)nc2cc(CN3CCOCC3)ccc21 here?
**A.** 0.296 µM (active)

**Q.** Which Potency does the source give for COc1ccc(Nc2cc(-c3cnc(N)nc3)nc(N3CCOCC3)n2)cn1 here?
**A.** 4.18 µM (active)

**Q.** For CC[C@H]1OC(=O)[C@H](C)[C@@H](O[C@H]2C[C@@](C)(OC)[C@@H](O)[C@H](C)O2)[C@H](C)[C@@H](O[C@@H]2O[C@@H](C)C[C@H](N(C)C)[C@@H]2O)[C@](C)(O)C[C@@H](C)C(=O)[C@H](C)[C@@H](O)[C@]1(C)O, which “viability, % of DMSO control” value is on record?
**A.** 103%

**Q.** Which Potency does the source give for c1ccc(CNc2nc(NCc3ccccc3)c3ccccc3n2)cc1 here?
**A.** 8.33 µM (active)

**Q.** For O=C(CCCCCCC(=O)Nc1cccnc1)NO, which Potency is on record?
**A.** 8.33 µM (active)

**Q.** With OCc1ccccc1O[C@@H]1O[C@H](CO)[C@H](O)[C@H](O)[C@H]1O as the compound, how does the “viability, % of DMSO control” value read?
**A.** 149%

**Q.** With CC(C(C)N1CC(=O)NC(=O)C1)N1CC(=O)NC(=O)C1 (stereo not given) as the compound, how does the “viability, % of DMSO control” value read?
**A.** 130%

**Q.** Which Potency does the source give for Cc1cc(Nc2ncc3c(n2)N(C)C(=O)N(c2cc(NC(=O)c4cccc(C(F)(F)F)c4)ccc2C)C3)n(C)n1 here?
**A.** 0.372 µM (active)

**Q.** Which Potency does the source give for Oc1cc(-c2nc(-c3ccccc3)[nH]c2-c2ccncc2)ccc1Cl here?
**A.** 1.18 µM (active)

**Q.** With O=C(O)C[C@H](O)C[C@H](O)C=Cc1c(C2CC2)nc2ccccc2c1-c1ccc(F)cc1 as the compound, how does the Potency read?
**A.** 7.43 µM (active)

**Q.** For COc1cc(C[C@@H](CO)[C@H](CO)Cc2ccc(O)c(OC)c2)ccc1O, which Potency is on record?
**A.** 1.18 µM (active)

**Q.** Which Potency does the source give for CCOC(=O)[C@H](CCc1ccccc1)N[C@@H](C)C(=O)N1[C@@H](C(=O)O)C[C@H]2CCC[C@@H]21 here?
**A.** 9.35 µM (active)

**Q.** Which “viability, % of DMSO control” value does the source give for NC(=O)c1cccc(-c2cccc(OC(=O)NC3CCCCC3)c2)c1 here?
**A.** 107%

**Q.** Which Potency does the source give for C[C@H]1[C@@H](OC(=O)CCC(=O)O)O[C@@H]2O[C@@]3(C)CC[C@@H]4[C@H](C)CC[C@@H]1[C@@]24OO3 here?
**A.** 3.32 µM (active)

**Q.** Which “viability, % of DMSO control” value does the source give for c1coc(CNc2ncnc3nc[nH]c23)c1 here?
**A.** 86.7%

**Q.** For C=C1C(=O)O[C@H]2[C@@H]1CCC(C)=CCC[C@@]1(C)O[C@@H]21, which Potency is on record?
**A.** 10.5 µM (active)

**Q.** For Cn1cnc(=N)c2[nH]cnc21, which Potency is on record?
**A.** 0.372 µM (active)

**Q.** For O=[N+]([O-])c1cn2c(n1)OC[C@@H](OCc1ccc(OC(F)(F)F)cc1)C2, which “viability, % of DMSO control” value is on record?
**A.** 134%

**Q.** With C[C@@H](Cc1cc2c(c(C(N)=O)c1)N(CCCO)CC2)NCCOc1ccccc1OCC(F)(F)F as the compound, how does the “viability, % of DMSO control” value read?
**A.** 91.3%

**Q.** Which Potency does the source give for CCS(=O)(=O)Nc1ccc2[nH]c(O)c(C(=Nc3ccc(CN4CCCCC4)cc3)c3ccccc3)c2c1 here?
**A.** 0.418 µM (active)

**Q.** Which Potency does the source give for FC(F)(F)c1ccc(Nc2nc3ccc(Oc4ccnc(-c5ncc(C(F)(F)F)[nH]5)c4)cc3[nH]2)cc1 here?
**A.** 20.9 µM (active)

**Q.** For COC(=O)[C@@H]1CC2=CC(=O)CC[C@]2(C)[C@@]23O[C@@H]2C[C@@]2(C)[C@H](CC[C@@]24CCC(=O)O4)[C@@H]13, which “viability, % of DMSO control” value is on record?
**A.** 98.1%
